High-throughput results deposited in PubChem by National Center for Advancing Translational Sciences (NCATS).
15-hLO-2 inh = qHTS Assay for Inhibitors of 15-hLO-2 (15-human lipoxygenase 2) | Polyunsaturated fatty acid lipoxygenase ALOX15B (Homo sapiens), O15296 | purified 15hLO-2, xylenol orange hydroperoxide absorbance | Potency, µM (top dose mostly 57.1 µM), without a hit: top-dose activity change, negative = inhibition, actives largely listed as inhibitors | 110,000 tested, 0.56% active | AID 881, 2007; note: nearly all actives have a fitted effect of over 60% in size
Target sequence (O15296 whole entry, looked up): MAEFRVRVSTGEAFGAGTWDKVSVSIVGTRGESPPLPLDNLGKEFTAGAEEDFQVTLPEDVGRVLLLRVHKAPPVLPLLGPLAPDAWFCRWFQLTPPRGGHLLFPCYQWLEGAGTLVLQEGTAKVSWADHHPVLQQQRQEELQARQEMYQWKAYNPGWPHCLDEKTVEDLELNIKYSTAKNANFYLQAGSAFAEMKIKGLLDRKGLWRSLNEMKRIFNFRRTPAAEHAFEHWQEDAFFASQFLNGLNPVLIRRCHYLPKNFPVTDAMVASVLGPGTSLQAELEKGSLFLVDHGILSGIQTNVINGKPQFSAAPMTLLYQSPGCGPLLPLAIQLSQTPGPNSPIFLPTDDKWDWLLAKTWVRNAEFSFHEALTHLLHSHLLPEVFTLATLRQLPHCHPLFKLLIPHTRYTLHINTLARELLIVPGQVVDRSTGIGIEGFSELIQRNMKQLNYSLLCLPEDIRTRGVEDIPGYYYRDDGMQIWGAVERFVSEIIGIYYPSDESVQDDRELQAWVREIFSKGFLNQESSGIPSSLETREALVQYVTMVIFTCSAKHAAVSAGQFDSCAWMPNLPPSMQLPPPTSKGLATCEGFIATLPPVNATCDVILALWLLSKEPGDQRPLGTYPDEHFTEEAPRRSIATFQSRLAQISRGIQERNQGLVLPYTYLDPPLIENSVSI
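Purified human 15hLO-2 (50 nM) preincubated 15 min with compound, then 45 uM arachidonic acid for 90 min at RT in 25 mM Hepes pH 7.5, 0.01% Triton X-100. Hydroperoxide detected by Fe-xylenol orange; 573/405 nm absorbance ratio.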
12-hLO inh = qHTS Assay for Inhibitors of 12-hLO (12-human lipoxygenase); Polyunsaturated fatty acid lipoxygenase ALOX12 (Homo sapiens), P18054; purified 12-hLO, xylenol orange hydroperoxide absorbance; 150,000 tested, 0.12% active; Potency, µM (series often up to 57.1 µM), without a hit: top-dose activity change, negative = inhibition, hits mostly inhibitors; note: nearly all actives have a fitted effect of over 55% in size
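Purified human 12hLO (150 nM final) was preincubated with compounds for 15 min at room temperature in 25 mM Hepes pH 7.0, 0.01% Triton X-100, then reacted with 40 uM arachidonic acid for 30 min. Hydroperoxide was detected with ferrous iron/xylenol orange.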
Active calls of the source: *; ? = inconclusive; . = no result given; [ ] = another dose, or the depositor's remark. The entries come from a sample that favours hits as a whole. Calls come from the whole dose curve; as a rule, active = well fitted curve in the direction sought with a large enough effect; inconclusive = small, poorly fitted or top-dose-only effect, or another doubt; inactive = no such curve, though single readings can be large; an effect the other way counts as inactive or inconclusive. % is set by controls: 0 for no effect and ±100 for the full control effect; potency is the fitted concentration of half-maximal effect.

SMILES	15-hLO-2 inh	12-hLO inh
Cc1cccc(OCCn2c(=S)[nH]c3ccccc32)c1	.	28µM*
CCCOc1ccc(C2NC(=S)NC(c3ccccc3)=C2C(=O)Nc2ccc(C)cc2)cc1OC (stereo not given)	.	14µM*
C/C=C/c1ccc(O)c(OC)c1	-18%	-1%
CC(=O)NC(=S)Nc1ccc(NC(=O)c2cccs2)cc1	.	-1%
COC(=O)C1=C(C(=O)OC)[C@@H]2N(C)c3ccccc3[C@@]23C[C@@H](CO)N(C(=O)c2ccco2)C3=N1	.	0%[11.4 µM]
O=C(NC(=S)Nc1ccc(N2CCOCC2)c(Cl)c1)C(c1ccccc1)c1ccccc1	13µM*	?
Cc1ccccc1CNC1CCCCC1	.	-2%
Oc1c(Cl)cc(Cl)c2c1NCCC2	5µM*	?
Oc1c(Cl)cc(C(c2cc(Cl)c(O)c(Cl)c2)C(c2cc(Cl)c(O)c(Cl)c2)c2cc(Cl)c(O)c(Cl)c2)cc1Cl	4µM*	-29%[11.4 µM]
C[N+](C)(C)CCCSc1nc2ccccc2[nH]1	-4%[11.4 µM]	3%[11.4 µM]
c1ccc(C(CCN2CC3CCC(CC3)C2)c2ccccc2)cc1	3%[11.4 µM]	5%[11.4 µM]
NC(N)=N[C@H](CCC(=O)O)C(=O)O	3%	-2%
CCOC(=O)CCN1CCN(C(=O)c2ccc(-n3c(=O)c(=O)[nH]c4ccccc43)cc2)CC1	.	-4%
N#Cc1c(NC(=O)CCC(=O)O)ccc2ccccc12	1%[11.4 µM]	5%[11.4 µM]
COc1ccc(CCN(C)CCC[C@@](C#N)(c2cc(OC)c(OC)c(OC)c2)C(C)C)cc1OC	27%	-3%
N#C/C(=C/c1ccc(N2CCCCC2)cc1)c1cccc(F)c1	.	2%
Cc1ccc(C(=O)N2CCN(c3ccc(NC(=S)NC(=O)Cc4ccccc4)cc3)CC2)cc1	13µM*	?
COc1cc(NC(=S)NCc2ccc(S(N)(=O)=O)cc2)c(OC)cc1Cl	.	-3%
COc1ccc(CNC(=S)Nc2ccccc2C)cc1	-23%	-8%
CCCCCCCC1=Cc2ccccc2C(C(C(C)=O)C(=O)OC)N1C(=O)OC (stereo not given)	.	-19%[11.4 µM]
C=C(c1ccc(O)cc1)c1ccc(O)cc1	?	-28%
Cc1ccc(/C(C#N)=C\c2ccc(N3CCOCC3)o2)cc1	13µM*	-24%
C[C@@]12CCC(=O)C=C1CC[C@H]1[C@@H]2[C@@H](O)C[C@]2(C)[C@@H]1CC[C@@]2(O)C(=O)CO	0%[11.4 µM]	5%[11.4 µM]
N[C@@H]1C=CC=C(C(=O)O)C1	-4%	-1%
Cc1nn(-c2ccc(S(=O)(=O)O)cc2)c(O)c1N=Nc1ccc(-c2ccc(N=Nc3ccc4c(S(=O)(=O)O)cc(S(=O)(=O)O)c(N)c4c3O)c(O)c2)cc1O.[Cu].[Cu]	37%[11.4 µM]	-21%[11.4 µM]
SMILES	15-hLO-2 inh	12-hLO inh
N#Cc1cc2c([nH]c1=S)CCCC2	.	-29%
Cc1cccc(C)c1OC[C@@H](N)C(C)C	-11%	-5%
COc1cc(/C=C2\SC(=S)N(Nc3ccccc3)C2=O)ccc1O	.	-26%
NCOC(=O)Cc1ccc(Br)cc1	-1%[11.4 µM]	0%[11.4 µM]
CN1CCN(c2ncnc3ccc(-c4cccc(NS(C)(=O)=O)c4)cc23)CC1	24%	.
CCOC(=O)/C(=C\Nc1ccccc1C(F)(F)F)Sc1ncc(C(F)(F)F)cc1Cl	4%	0%
O=C(NC(=S)N1CCOCC1)C12CC3CCC(CC(C3)C1)C2	.	-5%
COc1cc(N2CCCC2)c(OC)cc1/C=C(/C#N)c1ccc(Br)cc1	-17%	-11%
CCCCSc1nc2c(cc1C#N)CCC2	7%	-12%
COC/C=C/C1=CC2=CC(=O)C(C)(OC(=O)c3cnc4ccccc4n3)C(=O)C2=CN1Cc1ccc2c(c1)OCO2 (stereo not given)	.	-6%[11.4 µM]
COc1ccc(CCNC(=S)NC(=O)c2ccccc2)cc1OC	13µM*	14µM*
CC1=NOC(=O)/C1=C\c1ccc(-c2cc(Cl)ccc2Cl)o1	2µM*	-5%
CSc1nc(N)c2ncn([C@@H]3O[C@@H](COP(=O)(O)OP(=O)(O)O)[C@@H](O)[C@H]3O)c2n1	3%	-7%
c1ccc2c[n+](CCCC[n+]3ccc4ccccc4c3)ccc2c1	9%[11.4 µM]	-2%[11.4 µM]
Cc1cccc(OCC(=O)NC(=S)N2CCCc3ccccc32)c1	20µM*	-3%
O=C1NC(=O)C(c2cn(-c3ccccc3)nc2-c2ccc(F)cc2)N1 (stereo not given)	1%	-1%
Fc1ccc(NC(=S)NCCc2ccccc2)c(F)c1F	?	16µM*
N#Cc1c(N)n[nH]c1-c1cc2c([nH]1)CCCC2	.	-11%
CCOc1cc(NC(=S)Nc2cccc(OC)c2)c(OCC)cc1NC(=O)c1ccc(C)cc1	?	-17%
Oc1c(Cl)cc(Cl)c(Cl)c1Cl	-6%	0%
O=C1S/C(=C/c2ccc(N3CCOCC3)o2)C(=O)N1Cc1c(F)cccc1Cl	?	-9%
O=c1c2ccccc2sn1-c1ccccc1	1.3µM*	13µM*
Cc1cc(C)c2c(=O)n(CC(=O)N3CCC(Cc4ccccc4)CC3)sc2n1	.	-16%
O=C1/C(=C\c2ccc(-c3ccccc3[N+](=O)[O-])o2)C(c2ccccc2)=NN1c1ccccc1	.	-1%
O=C1c2cccc(O)c2C(=O)c2c(O[C@@H]3O[C@H](CO)[C@@H](O)[C@H](O)[C@@H]3O)cccc21	10%[11.4 µM]	-6%[11.4 µM]
SMILES	15-hLO-2 inh	12-hLO inh
Oc1c(Cl)cc(Cl)cc1C(C#Cc1ccccc1)N1CCOCC1 (stereo not given)	-13%[11.4 µM]	-4%
CN1/C(=C\C(=S)NC(=O)c2ccc([N+](=O)[O-])cc2)C(C)(C)c2ccccc21	.	1%
CCOc1cc(/C=C2\C(=O)N(c3ccc(C(N)=O)cc3)N=C2C)ccc1OC(=O)c1cccs1	5µM*	-18%
O=c1cc(-c2ccccc2Cl)oc2c(NS(=O)(=O)c3cc(Cl)cc(Cl)c3O)ccc(O)c12	16µM*	0.28µM*
Oc1ccc(/C=C\c2cc(O)cc(O)c2)cc1	-14%	-15%
CC1(COc2ccc(C[C@H]3SC(=O)NC3=O)cc2)CCCCC1	-3%	1%
CCN(CC)c1ccc(/C=N/NC(=S)NCc2ccccc2)cc1	?	25µM*
CCOC(=O)c1cc(-c2ccccc2)sc1NC(=S)Nc1cc(C)ccn1	10µM*	0%
COc1cc(N=c2ssnc2Cl)cc(OC)c1	?	10µM*
CCOc1ccccc1NC(=S)Nc1ncccc1C	.	20µM*
Cc1ccc(-c2nnc(N3CCCCC3)c3ccccc23)cc1S(=O)(=O)N1CCN(C)CC1	4%	-4%
O=c1cnc2cncnc2n1Cc1ccccc1Cl	-12%	.
COC(=O)c1ccccc1S(=O)(=O)N1CCc2nc(COc3ccccc3)c3c(c2C1)CO[C@@H](C)C3	.	3%[11.4 µM]
O=C(O)C[C@H](NC(=O)CP(=O)(O)O)C(=O)O.[NH-][C@@H]1CCCC[C@@H]1[NH-].[Pt]	2%[11.4 µM]	1%[11.4 µM]
O=C1N/C(=N/Nc2ccccc2)S/C1=C\c1ccccc1	3.2µM*	?
S=C(Nc1ccccc1)Nc1nc2ccccc2n1CCOc1ccccc1	?	20µM*
Cc1ccc2ccccc2c1[N+](=O)[O-]	6%	-5%
CC#CCN1c2ccccc2[C@]23C[C@@H](C(=O)OC)N(C(=O)COCc4ccccc4)C2=NC(C(=O)OC)=C(C(=O)OC)[C@H]13	.	4%[11.4 µM]
